Assay outcomes: PubChem, National Center for Advancing Translational Sciences (NCATS)
Vif-A3G inh = inhibitors of Vif-APOBEC3G interaction. HeLa A3G-eYFP + Vif (tagged APOBEC3G with the HIV-1 protein that degrades it), YFP fluorescence, overnight. Potency, µM (series often up to 46.1 µM), actives largely listed as inhibitors. Q9HC16. AID 602310. 0.076% of 410,000 active; also: nearly all actives have a fitted effect of over 60% in size
Target sequence (Q9HC16 whole entry, looked up): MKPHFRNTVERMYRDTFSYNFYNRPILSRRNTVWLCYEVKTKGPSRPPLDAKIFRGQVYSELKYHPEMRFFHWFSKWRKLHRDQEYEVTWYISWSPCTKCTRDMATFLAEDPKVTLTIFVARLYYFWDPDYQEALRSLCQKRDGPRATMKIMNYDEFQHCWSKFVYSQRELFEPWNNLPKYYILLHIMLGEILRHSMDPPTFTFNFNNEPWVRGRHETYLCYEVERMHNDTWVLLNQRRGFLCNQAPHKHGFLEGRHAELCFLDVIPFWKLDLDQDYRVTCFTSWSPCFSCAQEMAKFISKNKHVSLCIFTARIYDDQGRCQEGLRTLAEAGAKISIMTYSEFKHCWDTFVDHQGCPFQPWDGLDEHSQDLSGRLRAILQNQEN
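HeLa cells stably expressing Vif and C-terminally eYFP-tagged A3G, seeded overnight at 37 deg C, then exposed to compound by pintool overnight at 37 deg C. Rise in yellow fluorescence (Ex 488/Em 500-530, Acumen) marks blocked Vif-driven A3G degradation.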
AT treatment = potential ataxia-telangiectasia treatment; 0.19% of 320,000 active; Potency, µM (titrated, usually from 57.5 µM), actives largely listed as activators; AID 485349; F2112 A-T fibroblasts, KAP-1 phosphorylation AlphaLISA; neocarzinostatin DNA damage 30 min before lysis; also: nearly all actives have a fitted effect of over 45% in size
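hTERT-immortalized A-T patient fibroblasts (F2112), 500 cells/well in OPTI-MEM, 1% FBS, got compounds for 60 min, then NCS for 30 min at 37C. Lysates were then assayed for phospho-KAP-1 by AlphaLISA (anti-pKAP1 donor, anti-KAP1 acceptor beads), 6 hr at 25C.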
Vif-A3F inh = Vif-A3F binding inhibition | Potency, µM (series often up to 46.1 µM) | HeLa A3F-eYFP + Vif (tagged APOBEC3F with the HIV-1 protein that degrades it), YFP fluorescence increase | AID 602313 | 0.2% of 390,000 active; also: nearly all actives have a fitted effect of over 65% in size
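HeLa cells stably expressing A3F-eYFP plus Vif, plated and incubated overnight at 37 deg C, then exposed to compounds overnight at 37 deg C. Blocked degradation read as raised yellow fluorescence (Ex 488/Em 500-530).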
TRPML1 agonist = human mucolipin-1 channel agonism. activation, % (concentration not given with the values). 0.12% of 410,000 active. AID 624414. TRPML1-expressing cells, Ca2+ dye fluorescence, FDSS; in the data active = activation above about 50%; inconclusive = mostly about 30% to 49%
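Cells: TRPML1-DL, 1X Tet inducer, ~16 h at 37 degrees C/5% CO2. Dye: ABD Ca8 no-wash + quencher, 45-90 min RT. Read: 10 s baseline, compound add, 110 s agonist phase; 54-4 EC80 (4uM final), 110 s antagonist phase.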
TRPML1 blocker = blocks the human TRPML1 channel. Q9GZU1. TRPML1-inducible cells, Ca2+ dye fluorescence, FDSS; stronger effect = lower value; inhibition of EC80 agonist-evoked calcium signal. activity change, negative = inhibition, % (concentration not given with the values). 0.02% of 390,000 active. AID 624415; in the data active = activity change below about -50%; inconclusive = between about -30% and that limit;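 also: stimulus is agonist 54-4 at its EC80 concentration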
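Calcium fluorescence in TRPML1-DL cells induced overnight with Tet: a 110 s read after compound pin addition, then a 110 s antagonist read after challenge with 54-4 at 4 uM final (EC80).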
Hits are given with their value; n = inactive; u = inconclusive; x = no result shown; [ ] = another dose, or the depositor's remark. Most compounds without a hit are left out; they make up all but 0.54% or so of the library. Unless noted, calls follow the shape of the dose curve; as a rule, active = well fitted curve in the direction sought with a large enough effect; inconclusive = small, poorly fitted or top-dose-only effect, or another doubt; inactive = no such curve, though single readings can be large; an effect the other way counts as inactive or inconclusive.

SMILES	Vif-A3G inh	AT treatment	Vif-A3F inh	TRPML1 agonist	TRPML1 blocker
Cc1cc(N2CCCCC2)nc(N)n1	n	n	n	56	n
CC(C)c1ccc2oc(-c3ccc(Cl)c(NC(=O)c4cccs4)c3)nc2c1	n	x	n	n	n
O=C(c1cccc(Cl)c1)N1CCC(=O)N([C@H](COCc2ccccc2)Cc2ccccc2)CC1	x	x	x	n	x
CCc1ccc(S(=O)(=O)c2nnn3c2nc(Nc2ccc(C)c(Cl)c2)c2sccc23)cc1	n	x	n	n	n
Cc1cc(C)n(-c2nc(NCCN(C)C)c3c4c(sc3n2)CCCC4)n1	n	40µM	n	n	n
CC(C)(C)OC(=O)N1CCC(c2c(C(=O)N3CCN(c4ncccn4)CC3)cnn2-c2ccc(F)cc2F)CC1	n	x	n	n	n
Cc1nc2nc(NCc3ccc(Cl)cc3)[nH]n2c(=O)c1Cc1ccccc1	n	x	n	n	n
COc1ccc2c(c1C)CCC(C)(C#N)C2=O (configuration not stated)	n	x	n	78	n
Cc1ccnc(NC(=S)NC(=O)/C=C/c2ccco2)c1	7.9µM	n	n	n	n
CCOC(=O)/C(C#N)=C/C=C1/C=CC=CN1C	n	n	n	n	n
Cc1ccc(NC(=O)/C=C/c2ccc([N+](=O)[O-])s2)c(C)c1	u	n	10µM	n	n
CC(C)(C)c1ccc(C(=O)C[n+]2ccc(Cl)c3ccc(Cl)cc32)cc1	n	x	x	n	x
S=c1[nH]nc(-c2ccccn2)n1/N=C/c1ccc(Cl)c(Cl)c1	n	n	n	n	n
CN(C)c1ccc(/C=N/NC(=O)c2ccccc2)cc1	u	n	n	n	n
O=C(C[N+]12CCCc3cccc(c31)CCC2)c1ccc2ccccc2c1	n	x	x	n	x
COCCCCOc1cc2nc(N3CCCN(C)CC3)nc(NC3CCN(C)CC3)c2cc1OC	x	x	x	n	x
Nc1cc(=O)[nH]c(=O)n1-c1ccc(Cl)cc1	n	n	n	n	-77
Cc1cccc(NC(=O)/C=C/c2ccc([N+](=O)[O-])s2)c1	u	n	7.1µM	n	n
Cc1cc(C)c(NC(=O)c2ccc3c(c2)NC(=O)C(C)S3)c(C)c1 (configuration not stated)	n	n	n	n	n
COc1cccc(C(=O)Nc2c3c(nn2-c2ccc(Cl)cc2)CS(=O)(=O)C3)c1	n	x	n	n	n
Cc1cccc(C)c1NC(=O)Cn1c(=O)n(Cc2ccccc2)c(=O)c2c(C)c(C(=O)N(C)C)sc21	n	x	n	n	n
COCCCNC(=O)c1c(NC(=O)Cc2coc3c(C)c(C)ccc23)sc2c1CCCC2	n	x	n	n	n
COc1ccccc1N1CCN(C(=O)c2cnn(-c3ccc(C)c(C)c3)c2C2CCN(C(=O)OC(C)(C)C)CC2)CC1	n	x	n	59	n
COc1cccc(Nc2nc(C(N)Cc3ccc(Cl)cc3)cs2)n1 (configuration not stated)	n	x	x	n	x
CC1CCCCN1CCCNC(=O)Cn1ncc2c3ccccc3n(C)c2c1=O (configuration not stated)	n	x	n	n	n
SMILES	Vif-A3G inh	AT treatment	Vif-A3F inh	TRPML1 agonist	TRPML1 blocker
CC(C)(C)OC(=O)N1CCC(c2c(C(=O)N3CCN(C4CCCCC4)CC3)cnn2-c2ccc(F)cc2)CC1	n	n	n	n	n
COc1ccc(OCCCn2ccnc2)cc1	n	3.2µM	n	n	n
Cc1ccc(-n2ncc(C(=O)N3CCN(C4CCCCC4)CC3)c2C2CCN(C(=O)OC(C)(C)C)CC2)cc1C	n	x	n	69	n
Cc1nnc(N2C(=O)c3cccc4c([N+](=O)[O-])ccc(c34)C2=O)s1	u	n	28µM	n	n
CCN(CC)C1=CC2=CC(=C(C#N)C#N)CCC2CC1 (configuration not stated)	n	n	u	105	u
O=C(CSc1nc2ccccc2c(=O)n1CC1CCCO1)NCC1CCCO1 (configuration not stated)	n	n	n	n	n
O=C(NCCc1ccccc1Cl)c1ccc2c(c1)nc1n2CCOC1	n	x	n	n	n
CN(C)c1ccc(/C=N/NC(=O)c2ccccc2Cl)cc1	10µM	n	n	n	n
CC(=O)Oc1ccc2c(c1)Oc1cc(OC(C)=O)ccc1C21OC(=O)c2ccccc21	n	n	n	113	n
O=C(NCC1(c2ccccc2)CCCC1)c1ccc(Br)o1	n	n	n	70	n
CCCOC(=O)C1=C(C)CS[C@@H]2[C@H](NC(=O)COc3ccccc3)C(=O)N12	n	x	x	n	x
CCN(CC)C(=O)c1sc2nc(-c3cccs3)cc(-c3cccs3)c2c1N	n	n	u	n	n
COc1ccccc1CNC(=O)c1ccc(Nc2nc3ccccc3n3nnnc23)cc1	n	x	22µM	n	n
Cc1nnc(NC(=O)c2sc3nc(-c4cccs4)cc(C(F)(F)F)c3c2N)s1	u	n	7.1µM	52	n
CC(NC(=O)c1ccc(Nc2nc3ccccc3n3nnnc23)cc1)c1ccccc1 (configuration not stated)	u	x	7.1µM	n	n
CCS(=O)(=O)N1CC(=O)N(c2ccc(Cl)cc2C)C(C)(C(=O)NC2CCCCCC2)C1 (configuration not stated)	n	x	n	n	n
COc1ccc2oc(=O)c(C(=O)NCCc3c(C)[nH]c4c(C)cccc34)cc2c1	n	x	n	n	n
O=c1[nH]c(CN2CCN(c3ccccc3)CC2)nc2scc(-c3ccccc3)c12	u	n	22µM	n	n
Cc1ccc(C(=O)O)cc1Nc1nc2ccccc2n2nnnc12	n	x	11µM	n	n
CCOc1ccccc1NC(=O)C1CCN(S(=O)(=O)c2ccccc2)CC1	n	x	n	n	n
NS(=O)(=O)c1ccc(N2N=C(c3ccccc3)CC2c2cccc(F)c2)cc1 (configuration not stated)	n	40µM	n	n	n
COc1ccc(S(=O)(=O)NCCc2sc3nc(-c4ccc(C)cc4)nn3c2C)cc1C	n	x	n	n	n
CCOC(=O)c1c(-c2ccc(C)cc2)csc1NC(=O)/C(C#N)=C/c1ccc(O)c(OC)c1	10µM	n	u	n	n
Cc1cccc(NC(=S)N/N=C/c2ccc([N+](=O)[O-])s2)c1	u	n	n	n	n
CC1CCCC(C)N1CCCNC(=O)Cn1ncc2c3ccccc3n(C)c2c1=O (configuration not stated)	n	7.1µM	n	n	n
COc1ccc(OC)c2c1CCC1(C2)NC(=O)NC1=O (configuration not stated)	n	x	x	n	x
Cc1ccc2oc(C(=O)N3CCC(c4nc5ccccc5s4)CC3)c(C)c2c1	n	x	n	54	n
CC(C)CC(=O)Nc1ccc(C(=O)OCc2cc(=O)n3nc(C(C)C)sc3n2)cc1	n	x	n	n	n
COc1ccccc1C(=O)N=c1sc2c(C)ccc(OC)c2n1C	n	16µM	u	n	n
